Our source for the morphology score values is the supplement of paper PMC13380429.

The subject of the assay is Vero E6 infected with SARS-CoV-2. Kind of assay: morphology score (similarity to uninfected cells); higher = more like uninfected cells. As to conditions: 24 h.
As for `Cc1cc(OCC(=O)O)cc(C)c1Cc1ccc(O)c(C(C)C)c1` [sobetirome] (10 µM), the morphology score turned out to be 0.0763.
With `Cc1cc(C(=O)Nc2cccc(C(=O)Nc3cccc(C(F)(F)F)c3)c2)on1` (10 µM) the figure was -0.209; with `CCC(=O)[C@@]1(C)[C@H](C)C[C@H]2[C@@H]3CCC4=CC(=O)C=C[C@]4(C)[C@H]3[C@@H](O)C[C@@]21C` [rimexolone] (10 µM), 0.134; with `CC(=O)Nc1ccc(OC[C@](C)(O)C(=O)Nc2ccc([N+](=O)[O-])c(C(F)(F)F)c2)cc1` [andarine] (10 µM), -0.0126.
With `Cc1ccc(-c2cc(C(F)(F)F)nn2-c2ccc(S(N)(=O)=O)cc2)cc1` [celecoxib] (10 µM) the figure was 0.193; with `CC(C)(C(=O)O)c1ccc(C(O)CCCN2CCC(C(O)(c3ccccc3)c3ccccc3)CC2)cc1` (stereo unspecified) [fexofenadine] (10 µM), -0.361.
With `COc1cc(CNC(=O)CCCC/C=C/C(C)C)ccc1O` [capsaicin] (10 µM) the figure was 0.0697; with `CC(C)(C)C[C@@H]1N[C@@H](C(=O)N[C@H]2CC[C@H](O)CC2)[C@H](c2cccc(Cl)c2F)[C@]12C(=O)Nc1cc(Cl)ccc12` (10 µM), -0.042.
As for `C[C@]12CC[C@H](O)CC1=CC[C@@H]1[C@@H]2CC[C@]2(C)C(c3cccnc3)=CC[C@@H]12` [Abiraterone (CB-7598)] (10 µM), the morphology score was -0.0295.
For `NCCCCN` [putrescine] (10 µM) the value was 0.0364.
With `CNc1ncc2cc(-c3cc(NC(=O)NCCC(C)(C)C)c(F)cc3C)c(C)nc2n1` (10 µM) the figure was 0.18.
